GBA mod: alters purified human glucocerebrosidase activity; AID 360; P04062; Potency, µM; 48,000 tested, 1.1% active; purified enzyme, resorufin glucoside fluorescence (screen aimed at inhibitors), 20 min; in the data active = potency below about 15 µM; inconclusive = mostly about 16 µM to 33 µM;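 note: the screen sought inhibitors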
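Compounds titrated against 0.2 nM normal enzyme, 30 uM resorufin beta-D-glucopyranoside substrate, citrate/phosphate buffer with taurocholate and tween-20, pH 5.9. Reaction ran 20 min at room temperature; fluorescence (Ex 548/Em 600) gave AC50.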
TSHR agonist: agonists of human thyroid stimulating hormone receptor; P16473; HEK293-CNG-TSHR cells (CNG channel as cAMP sensor), membrane potential dye, cAMP; Potency, µM (titrated, usually from 57.1 µM), for the others: at the highest dose activation, usual class: activators; 73,000 tested, 0.48% active; active = well fitted activation curve with a large enough effect in the main read-out, with a control signal flat, not every such curve was filed as active; inconclusive = small, poorly fitted or top-dose-only effect, or a change in a side signal; inactive = no such curve, though single readings can be large or run the other way; % of control where 0% means no effect;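 note: the control signal comes from parental cells without the receptor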
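HEK 293 cells stably expressing TSHR and a cAMP-gated CNG channel; parental CNG-only cells as counterscreen. Cells preloaded 60 min with membrane potential dye plus 100 uM RO 20-1724, then compound 30 min; fluorescence read at 590 nm.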
FLuc inh: blocks Photinus pyralis firefly luciferase activity. 72,000 tested, 2.2% active. AID 411. purified firefly luciferase, luminescence, 8 min. P08659. Potency, µM (highest dose often 57.1 µM), for the others: top-dose activity change, negative = inhibition, most hits filed as inhibitors; note: % is set by controls: 0 for no effect and ±100 for the full control effect; nearly all actives have a fitted effect of over 40% in size
Target sequence (P08659 whole entry, looked up): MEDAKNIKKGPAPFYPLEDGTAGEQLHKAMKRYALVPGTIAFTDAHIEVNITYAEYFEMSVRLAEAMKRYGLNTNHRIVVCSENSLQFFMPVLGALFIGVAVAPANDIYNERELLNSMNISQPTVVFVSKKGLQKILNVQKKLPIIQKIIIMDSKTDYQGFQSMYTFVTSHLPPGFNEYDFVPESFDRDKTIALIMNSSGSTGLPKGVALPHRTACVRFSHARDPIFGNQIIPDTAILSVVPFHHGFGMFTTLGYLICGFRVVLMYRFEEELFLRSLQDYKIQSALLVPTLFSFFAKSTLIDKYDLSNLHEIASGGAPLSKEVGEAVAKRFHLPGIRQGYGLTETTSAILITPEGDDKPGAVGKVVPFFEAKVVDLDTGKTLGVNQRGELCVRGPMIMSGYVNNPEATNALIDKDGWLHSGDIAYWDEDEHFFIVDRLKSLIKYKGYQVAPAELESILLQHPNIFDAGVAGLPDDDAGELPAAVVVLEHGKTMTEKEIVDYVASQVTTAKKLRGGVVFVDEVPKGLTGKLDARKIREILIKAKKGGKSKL
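qHTS concentration-response profiling: light output of P. pyralis luciferase with luciferin and 10 uM ATP, imidazole buffer pH 7.2. Read by luminescence after 8-min room-temperature incubation.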
PK Bst: alters activity of Bacillus stearothermophilus pyruvate kinase; purified pyruvate kinase, luminescence ATP production; ribose 5-phosphate activator present at AC10; Potency, µM; 51,000 tested, 1.2% active; AID 361; in the data active = potency below about 11 µM; inconclusive = mostly about 12 µM to 25 µM;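 the screen sought inhibitors and activators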;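 note: scaled between full activation by ribose 5 phosphate and full inhibition by luteolin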
HEK293 cAMP cs: counter-screen for TSHR agonists: cAMP increase in parental HEK293; Potency, µM (titrated, usually from 57.1 µM), for the others: at the highest dose activation, actives largely listed as activators; AID 938; parental HEK293 CNG cAMP sensor, membrane potential fluorescence; 73,000 tested, 2.5% active; note: % of control where 0% means no effect; nearly all actives have a fitted effect of over 55% in size
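Parental HEK 293 cells stably expressing a modified CNG channel (no TSHR) report cAMP rise as membrane depolarization. Membrane potential dye with 100 uM RO 20-1724 was loaded for 60 min at room temperature, then compound added for 30 min; fluorescence read at 590 nm.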
* = called active by the depositor; i = inactive; ? = inconclusive; . = no result given; [ ] = dose if it differs, or a comment. Only some compounds are listed: those with a hit (about 5.8% of all), similar ones and a draw of the others. Unless noted, calls come from the whole dose curve; as a rule, active = well fitted curve in the direction sought with a large enough effect; inconclusive = small, poorly fitted or top-dose-only effect, or another doubt; inactive = no such curve, though single readings can be large; an effect the other way counts as inactive or inconclusive. Potency is the fitted concentration of half-maximal effect.

SMILES | GBA mod | TSHR agonist | FLuc inh | PK Bst | HEK293 cAMP cs
Cc1cc(C)n(-c2nncc(-c3ccccc3)n2)n1 | . | -1.7% | -6.3% | . | -15.5%
CCCC12CN(C(=O)c3ccc(OC)cc3)CC(C)(CN(C(=O)c3ccc(OC)cc3)C1)C2=O | >76.9 | 27.2% | -0.9% | >57 | 20.4%
Nc1nc(CN2CCN(c3ccccc3)CC2)nc(N2CCCc3ccccc32)n1 | ? | ? | -1.5% | >57 | ?
CCCOc1ccc(-c2nnc(N)s2)cc1 | . | . | 12.6µM* | ? | .
Cn1c(NC(=O)c2cc(-c3ccc4c(c3)OCO4)nc3ccccc23)cc(=O)n(C)c1=O | >76.9 | -4.0% | 2.51µM* | 4.05* | -0.2%
CCC1Oc2ccc(C)cc2N(CC(=O)NCCCN2CCCCC2CC)C1=O (stereo not given) | >76.9 | 16.6% | 0.1% | >57 | 10.0%
CCC(C)N1CC(O)=C(c2nc3ccccc3[nH]2)C1=N (stereo not given) | . | -3.0% | ? | . | 8.9%
COc1ccc(N/C(N)=N/c2nc(CSc3ccc(C)cc3)cc(=O)[nH]2)cc1 | 9.71* | 4.1% | -1.1% | >57 | -0.2%
CC(=O)c1cccc(NC(=O)c2cc(C(C)C)on2)c1 | . | 16.7% | 15.8µM* | . | 26.1%
Cc1ccc(-c2nc(CS(=O)(=O)CC(=O)N3CCCCCC3)c(C)o2)cc1 | . | ? | -1.8% | . | ?
CN1C(=O)CSc2ccc(NC(=O)N3CCOCC3)cc21 | >76.9 | -18.5% | -1.7% | >57 | 3.4%
CC(C)c1ccc(NC(=O)C(c2ccccc2)N2CCOCC2)cc1 (stereo not given) | . | . | -5.0% | . | 19.7%
CCOC(=O)c1c(NC(=O)c2nn(CC)cc2Br)sc(C)c1C | . | 7.6% | -1.6% | >57 | 11.1%
CC(C)OC(=O)CN1CCN(S(=O)(=O)c2cc(Cl)ccc2Cl)CC1 | . | 2.8% | 1.2% | >57 | -1.1%
CCC(c1nnnn1CCc1ccccc1)N(Cc1ccco1)Cc1cc2cc(C)cc(C)c2[nH]c1=O (stereo not given) | >76.9 | ? | 2.0% | >57 | 12.6µM*
O=C(COc1ccccc1)Nc1nc(-c2cccs2)cs1 | >76.9 | ? | 0.9% | . | 25.1µM*
CC(C#N)Sc1ncnc2sc3c(c12)CCC3 (stereo not given) | >76.9 | ? | -0.5% | . | 25.1µM*
COc1ccc(CNc2ncncc2-c2ccccc2C(F)(F)F)c(OC)c1 | . | ? | 1.3%[2.29 µM] | . | ?
Cc1noc(C)c1C(=O)OCC(=O)c1cc(C)n(Cc2ccccc2Cl)c1C | >76.9 | ? | -20.8% | . | 25.1µM*
Cc1cc(-n2c(C)cc(C(=O)CSc3nnnn3-c3ccccc3)c2C)no1 | >76.9 | 20µM* | 1.2% | >57 | 23.6%
c1ccc(Nc2nc(-c3cccnc3)cs2)nc1 | >76.9 | -4.5% | 3.98µM* | ? | 0.0%
O=c1c(-c2ccc(F)cc2)nc2cnc(N3CCOCC3)nc2n1CCc1ccccc1 | . | 11.4% | -0.4%[11.4 µM] | . | 12.7%[2.29 µM]
O=C1OC(=O)[C@@H]2[C@@H]1[C@@H]1CC[C@H]2O1 | . | -0.2% | 1.5%[11.4 µM] | . | 20.5%
COc1ccc2sc(NC(=O)CC(C)C)nc2c1 | >76.9 | 7.9% | 25.1µM* | i | 15.4%
Cc1cccc(Cc2c(C)nc3nc(SCC(=O)NCc4ccco4)nn3c2C)c1 | >76.9 | ? | -3.4% | >57 | 10µM*
SMILES | GBA mod | TSHR agonist | FLuc inh | PK Bst | HEK293 cAMP cs
c1ccc(CCc2nn3c(C4COc5ccccc5O4)nnc3s2)cc1 (stereo not given) | . | ? | -2.2% | >57 | 15.8µM*
CN1CCN(C(=O)c2cc(Cl)ccc2Cl)CC1 | . | ? | -1.6% | . | 31.6µM*
COc1ccc(/C=C(\C#N)C(N)=O)c(OC)c1 | . | 5.1%[11.4 µM] | 0.9%[11.4 µM] | . | 12.8%[11.4 µM]
COC(=O)c1ccc(C(NC(=O)OCc2ccccc2)/C(=C/[C@@H](C)C(=O)Nc2ccc(OC)cc2)c2cccnc2)cc1 (stereo not given in full) | . | 16.7% | . | . | 6.8%
O=C(CC1Nc2ccccc2NC1=O)c1ccccc1 (stereo not given) | . | -20.2% | 12.6µM* | . | -1.3%
CCSc1nnc(NC(=O)c2ccc(Br)s2)s1 | 1.03* | -1.9% | 2.1% | >57 | 5.5%
COc1ccc(C)c2sc(N3CCCC3)nc12 | >76.9 | -9.8% | -2.4% | . | -7.0%
CCOC(=O)c1nn(-c2ccc3c(c2)CCN3C(C)=O)cc1O | >76.9 | 4.6% | 10µM* | 9.85* | -12.6%

Source: PubChem
